HCMV inh – blocks human cytomegalovirus replication | HFF cells, HCMV-luciferase reporter, 72 h; stronger effect = lower value | activity change, negative = inhibition, % at 57.5 µM | 410,000 compounds, 4.5% hits | AID 1259415; in the data active = activity change below about -60%; inconclusive = no clear call, values can overlap the other calls; inactive = above about -39%
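Two-dose cell screen: HFF monolayers treated with compounds and infected with luciferase-expressing HCMV at 1 PFU/cell, 72 h at 37C, then lysed for luciferase measurement.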
Pf growth 48h – P. falciparum growth inhibition at 48 hours (one generation) | Potency, µM (highest dose often 28.7 µM), actives largely listed as inhibitors | 310,000 compounds, 5.9% hits | AID 504832 | P. falciparum luciferase growth in erythrocytes, 48 h
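Growth was read as firefly luciferase luminescence after a 48 h, 37 C, 5% CO2 exposure of compounds to reporter-bearing P. falciparum cultures (0.1% parasitemia, 2% hematocrit final) in Albumax-supplemented RPMI 1640.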
Shiga inhibitor – inhibitors of Shiga toxin in Vero cells | 290,000 compounds, 9.2% hits | inhibition, % at 38.7 µM | Vero cells, Shiga toxin protein synthesis inhibition reporter; in the data active = inhibition mostly above about 28%, no sharp cut-off; inactive = mostly below about 43%
CHX counter – counter-screen hit for Shiga toxin inhibitors, cycloheximide. cell reporter, cycloheximide protein synthesis inhibition counterscreen. 300,000 compounds, 12% hits. max response, %; in the data active = max response mostly above about 13%, no sharp cut-off; inactive = mostly below about 14%; also: read at 38.3 µM for the half of the compounds with a filed dose
Pf growth 96h – P. falciparum growth inhibition at 96 hours; P. falciparum luciferase reporter growth, 96 h; Potency, µM (series often up to 28.7 µM), hits mostly inhibitors; 320,000 compounds, 6.9% hits
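96 h incubation, 37 C, 5% CO2, of luciferase-reporter P. falciparum-infected RBCs (2% hematocrit, 0.05% parasitemia final) with test compounds; endpoint luminescence.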
HCV inhibitor – inhibitors of hepatitis C virus infection; AID 651820; Huh7.5.1 HCVcc-Cre infection, luciferase reporter, 44 h; 340,000 compounds, 3.4% hits; Potency, µM (series often up to 41.8 µM), actives largely listed as inhibitors
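1,000 cells/well; 4 h culture; + compound; + HCVcc-Cre (~0.5 moi); 44 h; luciferase substrate, RT 15 min; read 15 sec.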
Hits are given with their value. A selection: hits, their analogues and other compounds. The true share with any hit is near 21%. Unless noted, calls follow the shape of the dose curve; as a rule, active = well fitted inhibition curve with a large enough effect; inconclusive = small, poorly fitted or top-dose-only effect, or another doubt; inactive = no such curve, though single readings can be large or run the other way.

CCN(C(=O)COC(=O)c1ccc(Cl)c(S(=O)(=O)N2CCCCC2)c1)C1CCS(=O)(=O)C1 (stereo not given) was read as HCMV inh inactive and HCV inhibitor inactive.
Screening CN(C)c1ccc(NS(=O)(=O)c2ccc(-c3csnn3)cc2)cc1 returned HCMV inh -65, Pf growth 48h inactive, Shiga inhibitor inactive, CHX counter inactive, Pf growth 96h inactive and HCV inhibitor inconclusive.
`CS(=O)(=O)c1ccc2nc(NC(=O)CCC(=O)c3cccs3)sc2c1` gave HCMV inh inactive, Pf growth 48h inconclusive, Shiga inhibitor inactive, CHX counter 17, Pf growth 96h 12µM and HCV inhibitor inactive.
`Cc1ccc(-c2cc(C(=O)N3CCCCC3)c3ccccc3n2)cc1C` gave HCMV inh inactive, Pf growth 48h inactive, Shiga inhibitor inactive, CHX counter 22.8, Pf growth 96h inactive and HCV inhibitor inconclusive.
Screening COc1ccc(C(=O)NC2CC2)cc1OC1CCN(C(C)CSC)CC1 (stereo not given) returned HCMV inh inactive, Pf growth 48h inactive, Shiga inhibitor inactive, CHX counter inactive, Pf growth 96h inactive and HCV inhibitor inactive.
Cc1nnc(N2CCCC(C(=O)NCc3ccc(OC(C)C)cc3)C2)c2nn(-c3ccccc3)c(C)c12 (stereo not given) was read as HCMV inh -66, Pf growth 48h inactive, Shiga inhibitor inactive, CHX counter inactive, Pf growth 96h inactive and HCV inhibitor inconclusive.
Screening O=C(Nc1ccc(Cl)cc1Cl)c1ccc2c(c1)OCCO2 returned HCMV inh inactive, Pf growth 48h inactive, Pf growth 96h inactive and HCV inhibitor inconclusive.
For CCn1nc(C(=O)Nc2ccccc2N2CCCC2)c2ccccc2c1=O the results were HCMV inh inactive, Pf growth 48h inconclusive, Pf growth 96h inconclusive and HCV inhibitor 10µM.
For COC(=O)C(c1ccccc1)(c1cn(C)c2ccccc12)C(Nc1ccccc1)c1ccc(C)cc1 (stereo not given) the results were HCMV inh inactive.
Cc1cc(-c2ccccc2)nc(N/N=C/c2ccc(O)cc2)n1 was read as HCMV inh inactive, Pf growth 48h inconclusive, Pf growth 96h inconclusive and HCV inhibitor 11µM.
`O=C(Nc1cccnc1)Nc1cccc(F)c1` gave HCMV inh inactive, Pf growth 48h inactive, Shiga inhibitor inactive, CHX counter 18, Pf growth 96h inconclusive and HCV inhibitor inactive.
Screening CCOc1ccc(N2C(=O)CC(Cc3ccc(Br)cc3)C2=O)cc1 (stereo not given) returned HCMV inh inactive, Pf growth 48h inactive, Shiga inhibitor inactive, CHX counter inactive, Pf growth 96h inconclusive and HCV inhibitor inconclusive.
For COc1cccc(/C=N\NS(=O)(=O)c2ccccc2)c1OC the results were HCMV inh inactive, Pf growth 48h inactive, Shiga inhibitor inactive, CHX counter inactive, Pf growth 96h inconclusive and HCV inhibitor inactive.
Screening CCOc1ccccc1CNCc1cccn1-c1nnc(N2CCN(c3ccccc3)CC2)s1 returned HCMV inh -98.3.
Screening COC(=O)c1c(NC(=O)CN2CCN(c3ccccc3)CC2)c2c(C)cccc2n1C returned HCMV inh inactive, Shiga inhibitor inactive, CHX counter inactive, Pf growth 96h 5.9µM and HCV inhibitor inactive.
Cc1ccc(C)c2[nH]c(=O)c(CN(Cc3ccco3)C(=O)Nc3ccccc3)cc12 was read as Pf growth 48h 12µM, Shiga inhibitor inactive, CHX counter inactive, Pf growth 96h inconclusive and HCV inhibitor inconclusive.
COCCn1c(=O)[nH]c2cc(C(=O)N3CCN(c4ccc(F)cc4)CC3)ccc2c1=O was read as HCMV inh inactive.
Screening CC(C)(C)NC(=O)c1ccc2c(c1)N(CC(=O)N1CCN(c3ccc(F)cc3)CC1)C(=O)C(C)(C)O2 returned HCMV inh inactive, Pf growth 48h 10.4µM, Shiga inhibitor inactive, CHX counter inactive and HCV inhibitor inactive.
`CCOc1ccc(-n2c(C)cc(/C=N\NC(=O)CC(=O)NC3CCCCC3)c2C)cc1` gave HCMV inh -81.1, Pf growth 48h inactive, Shiga inhibitor inactive, CHX counter inactive, Pf growth 96h inactive and HCV inhibitor inactive.
Screening CCOC(=O)N1CCN(C(=O)CN(C2CCCCC2)S(=O)(=O)c2c(C)cc(C)cc2C)CC1 returned HCMV inh inactive, Shiga inhibitor inactive, CHX counter inactive, Pf growth 96h 10.4µM and HCV inhibitor inactive.
For Cc1ccnc(SCC(=O)c2cccs2)n1 the results were HCMV inh inactive, Pf growth 48h inactive, Shiga inhibitor 83.7, CHX counter 38.0, Pf growth 96h inactive and HCV inhibitor inactive.
C[C@H](CO)N1C[C@H](C)[C@@H](CN(C)S(=O)(=O)c2ccc3ccccc3c2)OCc2cnnn2CCCC1=O was read as HCMV inh inactive.
`COc1ccc(/C=N/NS(=O)(=O)c2ccc(C)cc2)cc1OC(=O)c1ccc(C)cc1` gave HCMV inh inactive, Pf growth 48h inactive, Shiga inhibitor inactive, CHX counter inactive and HCV inhibitor inactive.
For Cc1coc2c1c(C)cc1oc(=O)cc(C)c12 the results were HCMV inh inactive.
`CCOC(=O)c1c(C)n(C)c2ccc(OC(C)C(=O)OC)cc12` (stereo not given) gave HCMV inh inactive, Pf growth 48h inactive, Shiga inhibitor inactive, CHX counter inactive and HCV inhibitor inconclusive.
COC(=O)c1ccc(NC(=O)CNS(=O)(=O)c2cccs2)cc1 was read as HCMV inh inactive, Pf growth 48h inactive, Shiga inhibitor inactive, CHX counter 19 and HCV inhibitor inactive.
`O=C(O)c1ccccc1OCc1nc2ccccc2s1` gave HCMV inh inactive, Pf growth 48h inactive, Shiga inhibitor 110, CHX counter 65, Pf growth 96h inactive and HCV inhibitor inactive.
`COc1ccc(CCNC(=O)c2cccc([N+](=O)[O-])c2)cc1OC` gave HCMV inh inactive and HCV inhibitor inactive.
`COc1ccc(OC)c(C2Nc3c(C)cc(C)cc3-c3cc(C)nn32)c1` (stereo not given) gave HCMV inh inactive.
For COC(=O)c1cc(NC(=O)c2cc3ccccc3o2)cc(C(=O)OC)c1 the results were HCMV inh inactive, Pf growth 48h inactive, Shiga inhibitor inactive, CHX counter inactive, Pf growth 96h inactive and HCV inhibitor inconclusive.
For O=c1c(N2CCN(c3ccccc3)CC2)csc2ccc(Cl)cc12 the results were HCMV inh inactive.
Cc1cccc(OCCCn2c(=O)oc3ccccc32)c1 was read as HCMV inh inactive, Pf growth 48h inactive, Shiga inhibitor 50, CHX counter 22, Pf growth 96h inactive and HCV inhibitor inactive.
O=[N+]([O-])c1ccc(-c2csc(N/N=C/c3cccnc3)n2)cc1 was read as HCMV inh inactive, Pf growth 48h inactive, Shiga inhibitor inactive, CHX counter inactive, Pf growth 96h inactive and HCV inhibitor inactive.
For C/C(=N\NC(=O)c1ccc2c(c1)OCO2)c1ccc(NC(=O)CCCC(=O)O)cc1 the results were HCMV inh inactive, Pf growth 48h inactive, Shiga inhibitor 57, CHX counter 34, Pf growth 96h inactive and HCV inhibitor inactive.

Screening data: PubChem BioAssay, National Center for Advancing Translational Sciences (NCATS)
